Data on 23 compounds can be found in PubChem BioAssay (Tox21).

Inconclusive results are not listed. Activity calls are given as the source filed them. Unless noted, calls come from the whole dose curve; as a rule, active = well fitted curve in the direction sought with a large enough effect in the repeat runs; inconclusive = weak or mixed curves; inactive = no such curve, though single readings can be large; an effect the other way counts as inactive or inconclusive.

Test [1] has as its target Acetylcholinesterase (Homo sapiens) (UniProt P22303). The test is described as follows: Acetylcholinesterase (AChE) small molecule antagonists: enzyme-based qHTS assay (AID 1347397; calls by dose curve; note: nearly all actives have a fitted effect of over 55% in size). Particulars: Potency: AChE enzyme activity inhibition. Summed up:
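Absorbance-based detection of thiocholine with DTNB served as the read-out. Recombinant human AChE was exposed to compound for 30 min at RT before a 10 min RT incubation with acetylthiocholine.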
A general note: qHTS replaces the single test concentration by a dilution series.

Test [2] has the same target. In words: Acetylcholinesterase (AChE) small molecule antagonists: fluorescence cell-based qHTS assay (AID 1347398; calls by dose curve; note: nearly all actives have a fitted effect of over 50% in size; note: potency is the fitted concentration of half-maximal effect). The conditions noted are these: Potency: AChE activity. Summed up: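 Fluorimetric cell-based assay: intact SH-SY5Y cells, 30 min compound preincubation at 37 C, acetylthiocholine substrate with thiol probe Thiolite Green, 40 min RT development, fluorescence 490/520 nm.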

Test [3] shares this target. In words: Acetylcholinesterase (AChE) small molecule antagonists: enzyme-based qHTS assay with human liver microsomes (AID 1347399; calls by dose curve; note: nearly all actives have a fitted effect of over 60% in size). Particulars: Potency: qHTS inhibition. Summed up: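 Recombinant human AChE (50 mU/mL in the enzyme mix) and human liver microsomes (0.25 mg/mL final) were preincubated with compound and NADPH (0.25 mg/mL final) for 30 min at 37 C. Acetylthiocholine/DTNB was then added; thiocholine was read colorimetrically after 10 min at room temperature.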

The target of test [4] is Cytochrome P450 2C19 (Homo sapiens) (UniProt P33261). In words: Cytochrome P450 Family 2 Subfamily C Member 19 (CYP2C19) small molecule antagonists: luciferase reporter qHTS assay (AID 1671197). Note: nearly all actives have a fitted effect of over 65% in size. Note: potency is the fitted concentration of half-maximal effect. The method, boiled down: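 Inhibition of CYP2C19 was scored from loss of luminescence in a P450-Glo proluciferin substrate assay, NADPH-started and run 1 h at 37C, with ketoconazole as positive control.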

The target in test [5] is Cytochrome P450 2C9 (Homo sapiens) (UniProt P11712). The test is described as follows: Cytochrome P450 Family 2 Subfamily C Member 9 (CYP2C9) small molecule antagonists: luciferase reporter qHTS assay (AID 1671198). Note: nearly all actives have a fitted effect of over 50% in size. Note: potency is the fitted concentration of half-maximal effect. The method, boiled down:
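Enzyme-substrate mix preincubated with compound 10 min at room temperature; reaction started with NADPH regeneration solution, 1 h 37C. Luminescent luciferin product read after 20 min detection reagent.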
(In general: A reporter such as luciferase makes a cellular process visible.)

Test [6] has as its target Cytochrome P450 1A2 (Homo sapiens) (UniProt P05177). In words: Cytochrome P450 Family 1 Subfamily A Member 2 (CYP1A2) small molecule antagonists: luciferase reporter qHTS assay (AID 1671199). Note: nearly all actives have a fitted effect of over 50% in size. Note: potency is the fitted concentration of half-maximal effect. The method, boiled down:
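Enzymatic CYP1A2 assay, human, luminescent: 10 min compound–enzyme–substrate preincubation, 1 h NADPH-dependent turnover, 20 min detection step, room temperature throughout. Reduced light indicates lower CYP1A2 activity.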

Test [7] addresses Voltage-gated inwardly rectifying potassium channel KCNH2 (Homo sapiens) (UniProt Q12809). The test is described as follows: Human Ether-a-go-go-Related Gene (hERG) channel small molecule antagonists: fluorescence cell-based qHTS assay (AID 1671200). Note: nearly all actives have a fitted effect of over 50% in size. Note: potency is the fitted concentration of half-maximal effect. Summed up:
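U2OS cells expressing the channel were plated at 1000 cells/well, incubated overnight at 37 C, then loaded with FluxOR II thallium-sensitive dye for 1 h at room temperature in the dark, with a further 10 min at room temperature before stimulation.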
A general note: hERG is a cardiac potassium channel; its block is linked to QT prolongation.

For test [8], the target named is Cytochrome P450 3A4 (Homo sapiens) (UniProt P08684). The test is described as follows: Cytochrome P450 Family 3 Subfamily A Member 4 (CYP3A4) small molecule antagonists: luciferase reporter qHTS assay (AID 1671201). Note: nearly all actives have a fitted effect of over 50% in size. Note: potency is the fitted concentration of half-maximal effect. Summed up:
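P450-Glo CYP3A4 system with proluciferin substrate; compounds preincubated 10 min RT with enzyme-substrate mix, then NADPH regeneration added for 1 h RT. Detection reagent 20 min, luminescence read as relative luminescence units.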

Chain of Cytochrome P450 1A2 (Homo sapiens) (P05177 whole entry, looked up): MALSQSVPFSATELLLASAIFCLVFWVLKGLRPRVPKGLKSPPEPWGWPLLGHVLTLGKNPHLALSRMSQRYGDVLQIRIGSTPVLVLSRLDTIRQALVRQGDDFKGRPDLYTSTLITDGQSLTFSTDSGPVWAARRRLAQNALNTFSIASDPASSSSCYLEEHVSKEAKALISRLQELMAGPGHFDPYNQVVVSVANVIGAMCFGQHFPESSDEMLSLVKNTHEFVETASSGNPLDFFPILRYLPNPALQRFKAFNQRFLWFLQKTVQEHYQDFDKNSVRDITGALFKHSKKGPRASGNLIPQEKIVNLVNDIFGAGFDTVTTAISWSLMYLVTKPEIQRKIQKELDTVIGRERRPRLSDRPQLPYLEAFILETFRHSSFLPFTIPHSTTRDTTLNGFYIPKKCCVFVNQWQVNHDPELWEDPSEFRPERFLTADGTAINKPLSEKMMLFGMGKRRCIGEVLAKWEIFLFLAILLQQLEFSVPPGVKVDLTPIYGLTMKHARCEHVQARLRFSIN
Chain of Acetylcholinesterase (Homo sapiens) (P22303 whole entry, looked up): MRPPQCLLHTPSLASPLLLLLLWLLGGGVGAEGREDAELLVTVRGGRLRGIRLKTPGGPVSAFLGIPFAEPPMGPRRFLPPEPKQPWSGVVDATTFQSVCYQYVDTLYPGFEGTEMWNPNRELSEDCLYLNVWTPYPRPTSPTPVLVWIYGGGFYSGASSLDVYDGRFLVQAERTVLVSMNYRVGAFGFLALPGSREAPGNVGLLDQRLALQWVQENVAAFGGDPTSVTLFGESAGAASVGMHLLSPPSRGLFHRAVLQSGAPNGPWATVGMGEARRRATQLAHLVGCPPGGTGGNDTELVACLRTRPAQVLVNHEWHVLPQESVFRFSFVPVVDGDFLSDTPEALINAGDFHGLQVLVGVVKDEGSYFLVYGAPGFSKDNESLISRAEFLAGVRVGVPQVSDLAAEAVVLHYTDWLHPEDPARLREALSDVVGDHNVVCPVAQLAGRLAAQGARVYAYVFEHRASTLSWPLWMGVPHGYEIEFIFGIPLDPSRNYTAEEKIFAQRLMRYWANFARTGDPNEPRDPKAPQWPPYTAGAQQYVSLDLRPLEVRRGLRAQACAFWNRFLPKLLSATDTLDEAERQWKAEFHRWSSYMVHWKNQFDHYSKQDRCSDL
Chain of Voltage-gated inwardly rectifying potassium channel KCNH2 (Homo sapiens) (Q12809 whole entry, looked up): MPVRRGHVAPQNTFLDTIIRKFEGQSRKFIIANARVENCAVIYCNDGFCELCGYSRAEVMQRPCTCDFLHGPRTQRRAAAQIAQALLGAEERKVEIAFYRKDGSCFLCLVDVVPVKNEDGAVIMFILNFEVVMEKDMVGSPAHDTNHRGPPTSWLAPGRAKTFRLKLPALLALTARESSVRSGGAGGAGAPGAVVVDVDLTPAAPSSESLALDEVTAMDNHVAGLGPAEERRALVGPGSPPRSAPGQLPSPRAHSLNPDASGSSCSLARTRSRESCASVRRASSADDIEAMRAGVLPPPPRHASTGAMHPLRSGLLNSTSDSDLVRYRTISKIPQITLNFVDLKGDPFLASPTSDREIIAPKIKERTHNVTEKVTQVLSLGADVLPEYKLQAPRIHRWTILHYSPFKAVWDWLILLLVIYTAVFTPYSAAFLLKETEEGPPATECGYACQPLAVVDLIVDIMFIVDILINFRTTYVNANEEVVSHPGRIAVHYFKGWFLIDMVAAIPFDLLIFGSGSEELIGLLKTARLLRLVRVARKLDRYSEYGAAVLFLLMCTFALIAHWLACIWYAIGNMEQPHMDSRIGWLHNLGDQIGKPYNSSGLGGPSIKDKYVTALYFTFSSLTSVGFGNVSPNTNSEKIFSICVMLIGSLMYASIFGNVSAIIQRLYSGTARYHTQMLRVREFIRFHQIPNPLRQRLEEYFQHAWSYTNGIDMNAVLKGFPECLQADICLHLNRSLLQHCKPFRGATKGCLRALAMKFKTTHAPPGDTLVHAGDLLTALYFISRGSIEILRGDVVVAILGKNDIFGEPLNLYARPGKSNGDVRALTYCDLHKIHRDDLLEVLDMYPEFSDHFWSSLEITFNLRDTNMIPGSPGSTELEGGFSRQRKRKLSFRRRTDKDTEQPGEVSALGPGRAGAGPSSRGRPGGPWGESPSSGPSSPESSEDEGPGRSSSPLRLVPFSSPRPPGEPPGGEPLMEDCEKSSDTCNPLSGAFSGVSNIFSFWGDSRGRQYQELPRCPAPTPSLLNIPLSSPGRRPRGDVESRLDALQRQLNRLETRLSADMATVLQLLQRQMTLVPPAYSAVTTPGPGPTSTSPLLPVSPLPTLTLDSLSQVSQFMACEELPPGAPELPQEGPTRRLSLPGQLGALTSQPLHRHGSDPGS
Chain of Cytochrome P450 3A4 (Homo sapiens) (P08684 whole entry, looked up): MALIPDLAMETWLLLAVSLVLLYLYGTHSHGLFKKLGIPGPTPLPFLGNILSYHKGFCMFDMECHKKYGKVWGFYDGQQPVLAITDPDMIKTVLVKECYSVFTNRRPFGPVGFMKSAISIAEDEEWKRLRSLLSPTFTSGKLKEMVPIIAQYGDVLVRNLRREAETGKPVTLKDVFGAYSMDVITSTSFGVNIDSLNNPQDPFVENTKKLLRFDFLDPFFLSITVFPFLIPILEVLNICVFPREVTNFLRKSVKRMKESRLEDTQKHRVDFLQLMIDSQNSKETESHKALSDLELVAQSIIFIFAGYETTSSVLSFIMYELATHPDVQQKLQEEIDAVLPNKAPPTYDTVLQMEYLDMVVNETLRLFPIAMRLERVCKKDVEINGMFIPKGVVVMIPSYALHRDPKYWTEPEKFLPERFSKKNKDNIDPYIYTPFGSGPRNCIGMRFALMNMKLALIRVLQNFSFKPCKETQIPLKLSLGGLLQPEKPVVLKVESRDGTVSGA
Chain of Cytochrome P450 2C19 (Homo sapiens) (P33261 whole entry, looked up): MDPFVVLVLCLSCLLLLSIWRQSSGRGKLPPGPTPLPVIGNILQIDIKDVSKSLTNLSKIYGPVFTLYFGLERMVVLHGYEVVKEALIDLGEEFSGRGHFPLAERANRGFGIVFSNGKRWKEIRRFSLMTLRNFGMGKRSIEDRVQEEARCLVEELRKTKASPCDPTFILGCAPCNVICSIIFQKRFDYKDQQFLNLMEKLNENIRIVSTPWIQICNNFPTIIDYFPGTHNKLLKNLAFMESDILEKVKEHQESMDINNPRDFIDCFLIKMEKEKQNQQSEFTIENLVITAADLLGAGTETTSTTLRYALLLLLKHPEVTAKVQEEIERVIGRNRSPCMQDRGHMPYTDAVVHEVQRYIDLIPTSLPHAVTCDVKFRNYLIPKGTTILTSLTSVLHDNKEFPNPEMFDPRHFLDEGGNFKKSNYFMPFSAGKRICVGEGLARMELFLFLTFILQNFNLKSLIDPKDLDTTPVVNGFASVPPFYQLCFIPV
Chain of Cytochrome P450 2C9 (Homo sapiens) (P11712 whole entry, looked up): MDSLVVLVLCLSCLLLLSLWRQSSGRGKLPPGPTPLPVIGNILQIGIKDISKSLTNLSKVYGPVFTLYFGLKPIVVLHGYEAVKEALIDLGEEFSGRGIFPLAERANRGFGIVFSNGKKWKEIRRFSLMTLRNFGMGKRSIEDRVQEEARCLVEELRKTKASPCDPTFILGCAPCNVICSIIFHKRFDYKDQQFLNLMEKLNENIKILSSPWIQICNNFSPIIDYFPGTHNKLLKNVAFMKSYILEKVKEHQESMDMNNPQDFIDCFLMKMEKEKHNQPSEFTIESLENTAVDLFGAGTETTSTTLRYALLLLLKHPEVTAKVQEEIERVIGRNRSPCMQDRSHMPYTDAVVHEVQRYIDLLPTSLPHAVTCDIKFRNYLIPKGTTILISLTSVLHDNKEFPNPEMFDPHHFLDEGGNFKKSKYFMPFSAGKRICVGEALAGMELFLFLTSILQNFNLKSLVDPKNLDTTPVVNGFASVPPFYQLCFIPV

For the compound `CCOCn1c(-c2ccc(Cl)cc2)c(C#N)c(Br)c1C(F)(F)F`, the Potency entry in test [1], in test [2] and in test [3] was “inactive” in each case. Further, the Potency in test [4] is 4.48 µM (active); in test [5], 8.94 µM (active); in test [6], 0.633 µM (active).

In the case of `O=C(NC(=O)c1c(F)cccc1F)Nc1cc(Cl)c(OC(F)(F)C(F)F)c(Cl)c1`, the Potency entry in test [1], in test [2], in test [3], in test [7] and in test [8] was “inactive” in each case. In addition, the Potency is 79.6 µM (active) in test [4] and 39.9 µM (active) in test [5].

For `C[As+](C)(C)CC(=O)[O-]`, the Potency entry in test [1], in test [2], in test [3], in test [4], in test [5] and in test [6] was “inactive” each time. Further, the Potency entry in test [7] and in test [8] was “inactive” throughout.

As to `CC1(C)CC/C(=C/c2ccc(Cl)cc2)C1(O)Cn1cncn1` (configuration not stated), the Potency result in test [1], in test [2], in test [3] and in test [7] was “inactive” each time. Further, the values for the Potency in test [4], in test [5] and in test [6] were 0.223 µM (active), 1.12 µM (active) and 35.4 µM (active), respectively.

As to `CC(=[OH+])/C=C(/C)[O-].CC(=[OH+])/C=C(\C)[O-].CC(=[OH+])/C=C(\C)[O-].[Fe]`, the Potency result in test [1], in test [2], in test [3], in test [4], in test [5] and in test [6] was “inactive” throughout. The Potency result in test [7] and in test [8] was “inactive” throughout.

Consider `Cc1cc(C(C)(C)c2cc(C)c(O)c(C)c2)cc(C)c1O`, for which the Potency entry in test [1], in test [2], in test [3] and in test [7] was “inactive” throughout. The Potency in test [4] was 1.22 µM (active); in test [5], 3.07 µM (active).

Consider `CCCCN(CCCC)C(=S)[S-].CCCCN(CCCC)C(=S)[S-].[Zn+2]`, for which the Potency result in test [1], in test [2], in test [3] and in test [7] was “inactive” throughout. For the same compound, the Potency in test [4] was 79.6 µM (active); in test [5], 20 µM (active); in test [8], 28.3 µM (active).

For the compound `S=C(SSC(=S)N1CCCCC1)N1CCCCC1`, the Potency entry in test [1], in test [3] and in test [7] was “inactive” in each case. Moreover, the figures for the Potency in test [2], in test [4] and in test [5] were 38.9 µM (active), 6.92 µM (active) and 6.92 µM (active), respectively.

Take `C=COCCCl`: the Potency entry in test [1], in test [2], in test [3], in test [4], in test [5] and in test [6] was “inactive” in each case. Moreover, the Potency entry in test [7] and in test [8] was “inactive” throughout.

For `CCCCCCCCCCCCBr`, the Potency result in test [1], in test [2], in test [3], in test [4] and in test [5] was “inactive” each time.

As to `CCOC(=O)C1(c2ccccc2)CCN(CCC(C#N)(c2ccccc2)c2ccccc2)CC1`, the Potency result in test [1], in test [2], in test [3], in test [6] and in test [8] was “inactive” each time. Besides, the Potency in test [4] was 9.77 µM (active); in test [5], 3.09 µM (active); in test [7] it was 0.601 µM (active).

With `O=C1c2ccccc2C(=O)C1C(=O)C(c1ccccc1)c1ccc(Cl)cc1` (configuration not stated), the Potency result in test [1], in test [2], in test [3], in test [7] and in test [8] was “inactive” throughout. Besides, the values for the Potency in test [4] and in test [5] were 17.8 µM (active) and 0.0252 µM (active), respectively.

With `C[C@@H](Oc1ccc(Cl)cc1Cl)C(=O)O`, the Potency entry in test [1], in test [2], in test [3], in test [4], in test [5] and in test [6] was “inactive” throughout. Moreover, the Potency result in test [7] and in test [8] was “inactive” throughout.

Regarding `O=C(O)c1cc[c]([Hg][Cl])cc1`, the Potency result in test [1], in test [3] and in test [7] was “inactive” throughout. Besides, the Potency in test [2] is 71 µM (active); in test [4] it was 7.1 µM (active); in test [5], 4.48 µM (active); in test [6], 17.8 µM (active); in test [8], 8.94 µM (active).

Regarding `Fc1cccc(Cl)c1CCl`, the Potency entry in test [1], in test [2], in test [3], in test [4], in test [5] and in test [7] was “inactive” throughout. In test [8], the Potency result is “inactive”. The Potency in test [6] was 39.9 µM (active).

With `Cc1cc(C)cc(OP(=O)(Oc2cc(C)cc(C)c2)Oc2cc(C)cc(C)c2)c1`, the Potency entry in test [1], in test [2] and in test [3] was “inactive” throughout. The Potency in test [4] was 9.08 µM (active); in test [5], 5.73 µM (active); in test [6] it was 22.8 µM (active); in test [8] it was 2.03 µM (active).

Consider `ClC1=C(Cl)[C@]2(Cl)[C@@H]3[C@@H](Cl)[C@@H](Cl)C[C@@H]3[C@@]1(Cl)C2(Cl)Cl`, for which the Potency entry in test [1], in test [2], in test [3], in test [4], in test [5] and in test [7] was “inactive” each time. The Potency result in test [8] was “inactive”.

Consider `CC(=O)Nc1ccc2c(c1)Cc1ccccc1-2`, for which the Potency result in test [1], in test [2], in test [3] and in test [7] was “inactive” in each case. Also, the Potency was 18.1 µM (active) in test [4], 25.6 µM (active) in test [5] and 64.3 µM (active) in test [8].

On to `COC(=O)N(C(=O)N1CO[C@@]2(C(=O)OC)Cc3cc(Cl)ccc3C2=N1)c1ccc(OC(F)(F)F)cc1`, for which the Potency entry in test [1], in test [2], in test [3] and in test [7] was “inactive” in each case. For the same compound, the Potency in test [4] was 0.154 µM (active); in test [5], 2.73 µM (active); in test [8] it was 2.44 µM (active).

For `N#Cc1ccccc1N`, the Potency result in test [1], in test [2], in test [3], in test [4], in test [5] and in test [6] was “inactive” in each case. Moreover, the Potency entry in test [7] and in test [8] was “inactive” each time.

With `Nc1ccc(Cl)cc1C(=O)c1ccccc1`, the Potency result in test [1], in test [2] and in test [3] was “inactive” throughout. In addition, the Potency in test [4] is 15.9 µM (active); in test [5], 39.9 µM (active).

For the compound `ClCCN1CCOCC1`, the Potency result in test [1], in test [2], in test [3], in test [4], in test [5] and in test [6] was “inactive” throughout. Besides, the Potency result in test [7] was “inactive”.

Consider `CCN(CC)C(=S)[S-].CCN(CC)C(=S)[S-].[Zn+2]`, for which the Potency result in test [1], in test [2], in test [3] and in test [6] was “inactive” in each case. Also, the Potency in test [4] is 49.8 µM (active); in test [5], 15.8 µM (active); in test [7] it was 8.63 µM (active).
